The supplement of paper PMC11732987, “Enantioselective OTUD7B fragment discovery through chemoproteomics screening and high-throughput optimisation” (Communications Chemistry, 2025)

Assays:
Assay in all cases: log2 ratio of Biotin-Ahx-Ub-VS probe labelling (fragment/DMSO); higher = less target engagement (more negative = stronger competition), active = hit call of the paper (q ≤ 0.05, log2 ratio ≤ -1)
Conditions in all cases: compound concentration: 200 uM; treatment time: 3 h
[1] = target: T1, USP19 (UniProt O94966)
T1 sequence (whole entry): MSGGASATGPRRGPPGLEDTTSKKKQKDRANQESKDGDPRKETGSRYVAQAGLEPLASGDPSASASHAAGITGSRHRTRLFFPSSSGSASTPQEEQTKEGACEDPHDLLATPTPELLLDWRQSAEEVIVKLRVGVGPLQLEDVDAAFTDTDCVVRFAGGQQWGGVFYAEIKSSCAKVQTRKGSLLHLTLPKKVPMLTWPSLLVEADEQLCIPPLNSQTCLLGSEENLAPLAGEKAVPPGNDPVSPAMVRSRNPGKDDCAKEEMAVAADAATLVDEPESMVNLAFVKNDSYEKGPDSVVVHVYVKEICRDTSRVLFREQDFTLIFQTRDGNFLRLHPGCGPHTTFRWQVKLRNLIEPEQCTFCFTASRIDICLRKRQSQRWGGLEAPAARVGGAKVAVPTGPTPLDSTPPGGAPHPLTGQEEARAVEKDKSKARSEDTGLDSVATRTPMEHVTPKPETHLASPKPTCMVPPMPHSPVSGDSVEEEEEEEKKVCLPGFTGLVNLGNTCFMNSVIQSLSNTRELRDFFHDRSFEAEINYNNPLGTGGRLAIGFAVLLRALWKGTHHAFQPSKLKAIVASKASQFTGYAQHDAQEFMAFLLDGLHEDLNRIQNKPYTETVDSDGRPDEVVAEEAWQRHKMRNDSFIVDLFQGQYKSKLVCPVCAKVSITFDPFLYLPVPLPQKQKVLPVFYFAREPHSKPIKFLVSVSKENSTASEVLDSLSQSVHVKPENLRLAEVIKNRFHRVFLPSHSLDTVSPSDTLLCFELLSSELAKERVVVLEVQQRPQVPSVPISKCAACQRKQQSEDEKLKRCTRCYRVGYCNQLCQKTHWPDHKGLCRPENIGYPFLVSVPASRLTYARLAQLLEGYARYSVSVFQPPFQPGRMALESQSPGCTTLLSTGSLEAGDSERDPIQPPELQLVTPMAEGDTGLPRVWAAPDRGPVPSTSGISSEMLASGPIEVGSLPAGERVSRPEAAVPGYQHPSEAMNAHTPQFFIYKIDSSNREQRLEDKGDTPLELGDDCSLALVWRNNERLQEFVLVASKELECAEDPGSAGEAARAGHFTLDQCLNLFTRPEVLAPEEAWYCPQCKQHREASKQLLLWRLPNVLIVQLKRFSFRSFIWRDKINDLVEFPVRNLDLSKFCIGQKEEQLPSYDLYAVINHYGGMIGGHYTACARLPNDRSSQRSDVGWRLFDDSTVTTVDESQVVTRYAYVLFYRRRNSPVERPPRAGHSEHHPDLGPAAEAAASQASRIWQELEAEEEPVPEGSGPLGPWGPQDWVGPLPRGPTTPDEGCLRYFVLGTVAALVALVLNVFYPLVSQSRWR
Summary of the method: (§1)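 HEK293T lysate, 495 µg per sample in Tris/CHAPS/IGEPAL buffer with protease inhibitors, was treated in triplicate with fragment at 200 µM or vehicle for 3 h and then with Biotin-Ahx-Ub-VS at 0.5 µM final for 1 h. Labelled DUBs were NeutrAvidin-enriched, digested with LysC and trypsin, and run by diaPASEF LC-MS/MS. Spectronaut label-free quantities were global-median-normalised, and values are average log2 fragment/vehicle ratios by unpaired t-test on proteins with ≥2 unique peptides.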

[2] = target: T2, USP22 (UniProt Q9UPT9)
T2 sequence (whole entry): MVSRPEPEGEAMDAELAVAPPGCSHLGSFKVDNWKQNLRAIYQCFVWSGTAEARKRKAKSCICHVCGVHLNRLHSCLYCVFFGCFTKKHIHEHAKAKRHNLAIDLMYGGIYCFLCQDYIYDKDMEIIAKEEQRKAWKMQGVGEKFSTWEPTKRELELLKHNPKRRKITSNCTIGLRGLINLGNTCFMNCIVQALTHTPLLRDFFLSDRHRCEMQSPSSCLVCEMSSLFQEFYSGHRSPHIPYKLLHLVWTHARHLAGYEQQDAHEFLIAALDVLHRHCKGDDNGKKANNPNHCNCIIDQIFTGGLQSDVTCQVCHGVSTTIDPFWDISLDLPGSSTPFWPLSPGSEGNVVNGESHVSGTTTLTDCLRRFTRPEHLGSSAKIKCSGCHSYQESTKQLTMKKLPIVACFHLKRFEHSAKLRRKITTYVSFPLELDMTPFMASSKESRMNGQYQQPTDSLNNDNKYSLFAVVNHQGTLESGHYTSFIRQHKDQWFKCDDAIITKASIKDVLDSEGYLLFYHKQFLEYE
Summary of the method: as §1

[3] = target: USP24 (UniProt Q9UPU5)
USP24, sequence (Q9UPU5 whole entry): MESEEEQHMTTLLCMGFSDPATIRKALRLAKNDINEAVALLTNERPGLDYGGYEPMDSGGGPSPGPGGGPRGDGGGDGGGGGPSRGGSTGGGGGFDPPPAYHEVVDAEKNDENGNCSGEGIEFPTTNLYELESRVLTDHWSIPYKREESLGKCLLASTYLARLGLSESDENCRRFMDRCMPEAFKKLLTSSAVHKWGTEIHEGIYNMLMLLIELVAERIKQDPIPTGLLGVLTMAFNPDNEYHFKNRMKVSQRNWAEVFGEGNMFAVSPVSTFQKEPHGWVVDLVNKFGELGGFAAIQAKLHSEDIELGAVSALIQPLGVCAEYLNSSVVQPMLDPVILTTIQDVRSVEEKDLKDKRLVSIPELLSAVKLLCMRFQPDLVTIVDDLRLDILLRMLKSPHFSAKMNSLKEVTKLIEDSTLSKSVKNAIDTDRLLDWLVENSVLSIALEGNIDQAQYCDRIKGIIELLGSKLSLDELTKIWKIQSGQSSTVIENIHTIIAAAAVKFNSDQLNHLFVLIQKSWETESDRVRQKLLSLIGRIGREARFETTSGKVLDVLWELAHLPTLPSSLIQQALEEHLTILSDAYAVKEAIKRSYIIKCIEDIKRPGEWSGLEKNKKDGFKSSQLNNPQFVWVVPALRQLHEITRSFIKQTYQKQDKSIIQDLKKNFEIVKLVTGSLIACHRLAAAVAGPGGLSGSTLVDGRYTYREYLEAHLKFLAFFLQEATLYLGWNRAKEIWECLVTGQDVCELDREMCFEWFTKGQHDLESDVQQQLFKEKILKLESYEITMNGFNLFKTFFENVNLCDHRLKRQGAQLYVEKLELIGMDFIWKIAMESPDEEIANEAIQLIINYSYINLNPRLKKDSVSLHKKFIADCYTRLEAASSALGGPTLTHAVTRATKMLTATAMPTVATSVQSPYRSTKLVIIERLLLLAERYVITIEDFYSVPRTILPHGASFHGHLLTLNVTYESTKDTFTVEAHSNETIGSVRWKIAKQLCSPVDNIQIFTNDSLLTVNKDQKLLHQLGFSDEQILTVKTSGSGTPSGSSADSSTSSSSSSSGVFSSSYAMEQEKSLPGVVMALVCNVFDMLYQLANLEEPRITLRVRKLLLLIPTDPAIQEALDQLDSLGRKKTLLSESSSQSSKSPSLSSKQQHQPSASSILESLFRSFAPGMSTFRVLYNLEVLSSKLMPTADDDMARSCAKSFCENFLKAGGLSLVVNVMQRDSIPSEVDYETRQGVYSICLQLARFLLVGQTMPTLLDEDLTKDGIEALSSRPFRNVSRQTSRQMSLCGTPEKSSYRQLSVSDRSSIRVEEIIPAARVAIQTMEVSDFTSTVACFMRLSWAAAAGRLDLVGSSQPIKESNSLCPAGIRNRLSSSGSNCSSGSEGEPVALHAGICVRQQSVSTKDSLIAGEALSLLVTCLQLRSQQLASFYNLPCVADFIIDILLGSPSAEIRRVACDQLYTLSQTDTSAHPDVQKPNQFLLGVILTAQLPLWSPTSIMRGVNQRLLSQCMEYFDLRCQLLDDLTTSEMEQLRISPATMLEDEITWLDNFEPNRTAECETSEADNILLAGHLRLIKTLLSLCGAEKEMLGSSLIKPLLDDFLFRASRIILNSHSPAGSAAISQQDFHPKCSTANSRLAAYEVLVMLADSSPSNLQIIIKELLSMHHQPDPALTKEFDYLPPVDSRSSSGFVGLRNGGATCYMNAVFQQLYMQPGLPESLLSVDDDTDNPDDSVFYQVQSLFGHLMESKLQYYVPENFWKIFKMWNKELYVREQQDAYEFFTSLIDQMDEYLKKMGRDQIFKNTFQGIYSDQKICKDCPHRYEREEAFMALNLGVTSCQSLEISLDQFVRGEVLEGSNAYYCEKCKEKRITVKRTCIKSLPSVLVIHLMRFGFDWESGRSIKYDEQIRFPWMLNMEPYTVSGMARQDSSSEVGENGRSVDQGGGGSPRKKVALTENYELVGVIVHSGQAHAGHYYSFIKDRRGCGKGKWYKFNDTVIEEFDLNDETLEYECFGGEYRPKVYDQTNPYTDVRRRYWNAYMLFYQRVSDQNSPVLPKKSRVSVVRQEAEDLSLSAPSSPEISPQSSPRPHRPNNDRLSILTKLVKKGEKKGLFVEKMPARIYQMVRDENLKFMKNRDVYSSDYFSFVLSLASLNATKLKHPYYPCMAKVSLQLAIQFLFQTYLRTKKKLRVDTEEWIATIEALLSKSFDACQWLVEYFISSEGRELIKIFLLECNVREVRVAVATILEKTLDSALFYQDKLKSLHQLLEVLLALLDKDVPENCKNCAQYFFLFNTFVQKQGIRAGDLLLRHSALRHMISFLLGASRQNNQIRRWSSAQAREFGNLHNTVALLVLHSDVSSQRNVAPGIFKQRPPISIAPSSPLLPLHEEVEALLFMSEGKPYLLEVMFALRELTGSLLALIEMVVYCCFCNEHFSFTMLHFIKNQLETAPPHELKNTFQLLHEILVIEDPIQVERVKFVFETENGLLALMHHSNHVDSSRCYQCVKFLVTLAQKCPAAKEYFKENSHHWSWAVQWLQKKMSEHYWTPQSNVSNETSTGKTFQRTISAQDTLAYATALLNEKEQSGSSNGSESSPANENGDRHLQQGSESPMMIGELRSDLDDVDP
Summary of the method: as §1

[4] = target: T3, USP25 (UniProt Q9UHP3)
T3 sequence (whole entry): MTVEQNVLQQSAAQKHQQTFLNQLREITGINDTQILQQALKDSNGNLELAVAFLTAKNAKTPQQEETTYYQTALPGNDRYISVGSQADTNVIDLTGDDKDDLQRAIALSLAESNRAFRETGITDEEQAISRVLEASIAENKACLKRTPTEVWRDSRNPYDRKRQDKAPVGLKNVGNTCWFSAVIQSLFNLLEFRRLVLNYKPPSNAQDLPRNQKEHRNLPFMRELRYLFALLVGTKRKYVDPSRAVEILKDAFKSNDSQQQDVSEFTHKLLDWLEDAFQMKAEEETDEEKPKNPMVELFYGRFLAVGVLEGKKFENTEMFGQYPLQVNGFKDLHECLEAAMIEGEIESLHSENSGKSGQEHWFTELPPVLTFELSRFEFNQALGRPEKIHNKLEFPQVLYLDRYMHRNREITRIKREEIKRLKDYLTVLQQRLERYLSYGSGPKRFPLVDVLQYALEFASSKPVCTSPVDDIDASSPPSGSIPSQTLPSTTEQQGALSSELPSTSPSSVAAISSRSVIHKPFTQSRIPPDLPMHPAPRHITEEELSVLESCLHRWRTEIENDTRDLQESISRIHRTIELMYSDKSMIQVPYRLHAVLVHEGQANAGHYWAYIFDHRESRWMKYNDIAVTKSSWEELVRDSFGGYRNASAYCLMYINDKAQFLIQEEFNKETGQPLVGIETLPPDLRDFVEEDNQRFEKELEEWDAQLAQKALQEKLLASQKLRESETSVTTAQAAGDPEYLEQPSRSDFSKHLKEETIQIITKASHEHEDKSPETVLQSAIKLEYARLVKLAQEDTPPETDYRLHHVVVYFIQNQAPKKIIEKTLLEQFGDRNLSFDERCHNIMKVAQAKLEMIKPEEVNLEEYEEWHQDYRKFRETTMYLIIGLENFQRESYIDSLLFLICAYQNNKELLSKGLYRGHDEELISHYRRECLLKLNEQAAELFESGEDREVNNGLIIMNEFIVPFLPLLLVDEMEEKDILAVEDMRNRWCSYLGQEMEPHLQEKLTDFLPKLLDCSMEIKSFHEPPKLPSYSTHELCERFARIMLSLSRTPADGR
Summary of the method: as §1

[5] = target: T4, USP28 (UniProt Q96RU2)
T4 sequence (whole entry): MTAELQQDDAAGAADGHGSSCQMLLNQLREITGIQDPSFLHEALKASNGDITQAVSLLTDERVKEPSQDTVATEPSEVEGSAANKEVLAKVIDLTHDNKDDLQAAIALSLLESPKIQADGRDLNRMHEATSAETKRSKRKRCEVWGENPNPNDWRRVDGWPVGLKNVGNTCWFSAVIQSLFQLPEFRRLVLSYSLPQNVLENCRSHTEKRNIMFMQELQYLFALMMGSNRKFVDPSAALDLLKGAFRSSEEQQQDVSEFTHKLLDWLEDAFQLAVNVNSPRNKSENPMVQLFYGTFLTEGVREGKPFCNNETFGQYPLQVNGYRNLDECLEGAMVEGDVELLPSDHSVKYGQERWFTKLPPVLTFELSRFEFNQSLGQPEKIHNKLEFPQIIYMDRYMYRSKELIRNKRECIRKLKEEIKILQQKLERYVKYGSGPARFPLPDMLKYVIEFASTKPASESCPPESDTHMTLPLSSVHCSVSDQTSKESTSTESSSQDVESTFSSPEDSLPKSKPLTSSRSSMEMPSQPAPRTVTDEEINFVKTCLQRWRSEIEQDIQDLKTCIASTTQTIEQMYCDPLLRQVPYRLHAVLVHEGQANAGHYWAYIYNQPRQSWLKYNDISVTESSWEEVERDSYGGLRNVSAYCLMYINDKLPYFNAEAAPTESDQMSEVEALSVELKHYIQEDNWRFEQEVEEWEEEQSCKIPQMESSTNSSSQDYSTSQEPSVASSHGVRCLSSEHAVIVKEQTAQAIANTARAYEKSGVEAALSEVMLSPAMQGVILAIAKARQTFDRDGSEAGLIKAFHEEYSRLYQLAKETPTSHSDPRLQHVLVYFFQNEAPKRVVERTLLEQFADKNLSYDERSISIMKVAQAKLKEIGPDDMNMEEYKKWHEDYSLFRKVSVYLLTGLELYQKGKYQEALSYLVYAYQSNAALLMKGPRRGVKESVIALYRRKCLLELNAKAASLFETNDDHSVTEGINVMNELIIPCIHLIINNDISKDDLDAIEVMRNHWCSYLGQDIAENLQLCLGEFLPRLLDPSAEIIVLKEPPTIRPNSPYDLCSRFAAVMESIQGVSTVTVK
Summary of the method: as §1

Measured: log2 ratio of Biotin-Ahx-Ub-VS probe labelling

Cc1ccc(CN(C)C(=O)CCl)o1
inactive: [1] -0.241 | [2] -0.454 | [3] -0.411 | [4] -0.156 | [5] -0.465
